40 compounds from PubChem BioAssay (EPA / NIEHS) can be followed below.

The structures appear in SMILES notation. Active and inactive are the calls of the source. The calls were made as follows: active = hit-call score of the fitted dose curve at least 0.9, where 1 is the maximum; inactive = score below 0.9.

Read-out in the assay: BCL2L11 (gene 10018)
The experiment in a line: LTEA_HepaRG_BCL2L11: Life Technologies and Expression Analysis (LTEA) Assay for Bcl-2 (BCL2L11) gene using HepaRG (AID 2283473). The conditions noted are these: mRNA level, 48 h; actives raise or lower the signal. The procedure:
LTEA_HepaRG is a cell based, multiplexed-readout assay that uses HepaRG, a human liver cell line, with measurements taken at 48 hours after chemical dosing on a 96-well plate.LTEA_HepaRG_BCL2L11 is one of 102 assay component(s) measured in the LTEA HepaRG cell culture assay. It is a marker of Cell proliferation, survival, death.Data from the assay component LTEA_HepaRG_BCL2L11 was analyzed into 1 endpoint. This assay endpoint, LTEA_HepaRG_BCL2L11, was analyzed with bidirectional fitting relative to DMSO as the negative control and baseline of activity. Using a type of inducible reporter, measures of mRNA induction for gain or loss-of-signal activity can be used to understand regulation of transcription factor activity. To generalize the intended target to other relatable targets, this assay endpoint is annotated to the cell cycle intended target family, where the subfamily is Cell proliferation, survival, death.
A total of 1060 chemcials from the ToxCast library were tested in eight-point concentration-response experiments. Cell culture and cytotoxicity assays were conducted at Thermo Fisher Scientific's Custom Services facility (Madison, WI). A single lot of human HepaRG cells (Thermo Fisher Scientific, Frederick, MD) was used for the cell culture experiments. 96-well format collagen type I coated plates of human HepaRG cells were prepared using established methods. Briefly, cryopreserved HepaRG cells were thawed, plated at a density of approximately 100,000 cells/well in HepaRG Thaw, Plate, and General Purpose media (HPRG770, Thermo Fisher Scientific), and incubated for 48 hours. 0.5% DMSO was selected as vehicle control to balance the requisite need of DMSO in HepaRG cultures to maintain differentiation (for example, baseline metabolism, proportions of hepatocytes vs. cholangiocytes), while enabling further hepatic receptor pathway activation (for example, PXR and CAR) in response to chemical exposure. 48 hours after plating, the culture medium was replaced with HepaRG Serum-Free Incudtion Media. Cells were exposed to each test chemical in duplicate and maintained in CO2 incubators for another 48 hours. Chemical plates were thawed to room temperature and 200x concentrations of treatment groups were prepared. 8-point conentration-reponse curves were made with the highest exposure at 100 uM, followed by half-log dilutions, all in 0.5% DMSO. Each test plate contained variouse controls, induction positive controls (1mM phenobarbital), cytotoxicity positive controls ([…] aflatoxin B1), vehicle controls (0.5% DMSO), and total lysis controls (0.5% DMSO). Cell morphology images were taken using an Essen IncuCyte FLR automated microscope, with six 96-well plates imaged in about 24 minutes. Images were captured and exported and JPEG files. Spent culture media was transfered to black-well plates for the LDH assay, and remaining media was sorted at -80 C for later use. Cells were treated with RLT buffer and frozen until shipped for gene expression analysis. Total RNA was isolated from the cell suspension in 75 uL of Buffer RLT (Qiagen, Germantown, MD 20874) by Quintiles/Expression Analysis (Durham, NC) using a custom isolation procedure. Total RNA from each plate well was transferred to a preamplification plate. Fluidigm's 96.96 Dynamic ArrayTM (Fluidigm, Amsterdam, the Netherlands) technology was used for gene expression analyses by quantitative reverse transcription polymerase chain reaction (qRT-PCR, performed by Quintiles/Expression Analysis, Durham, NC)89. Standard TaqManTM Assays (Applied Biosystems/ThermoFisher Scientific, Foster City, CA) were used to assess the expression of 93 genes selected based on their selectivity and sensitivity to important hepatic receptors known to be modulated by environmental chemicals; importance in human hepatocyte functionality; and hepatotoxicity. […]
Turning to `Cc1ccc(Cl)cc1`, the result was inactive. The same measure, in the same setting: as for `CC1(C)CC(N=C=O)CC(C)(CN=C=O)C1` (stereo not given), the entry is “inactive”. For `CC1=C(/C=C/C(C)=C/C=C/C(C)=C/CO)C(C)(C)CCC1`, the call was inactive. On the same count and under the same terms, then `Cc1ccc2ncccc2c1`, with “inactive”. Take `O=C(OCCCCCOC(=O)c1ccccc1)c1ccccc1`: the AC50 was 2.45 µM (active).

`COc1ccc(S(=O)(=O)N2C(=O)[C@@](c3ccccc3OC)(N3C[C@H](O)C[C@H]3C(=O)N(C)C)c3cc(Cl)ccc32)c(OC)c1`: the AC50 is 63.4 µM (active). As for `O=c1c(O)c(-c2ccc(O)c(O)c2)oc2cc(O)cc(O)c12`, the result was inactive. Still for that read-out and setting: as for `Nc1ccc(S(=O)(=O)c2ccc(N)cc2)cc1`, the entry is “inactive”; as for `CCCCCCCCCCCCCCCCCC(=O)O`, “inactive”. `Oc1ccc2ccccc2c1N=Nc1ccccc1`: the AC50 was 15.1 µM (active). For `CCOC(=O)CCC(=O)OCC`, the compound was classed as inactive.

As to `NS(=O)(=O)c1cc2c(cc1Cl)NCNS2(=O)=O`, the compound was called inactive. On the same count and under the same terms, then `COc1ccc(C)cc1N`, with “inactive”.

Consider `Cc1ccc(C)c(C)c1`, for which the outcome was inactive.

Take `CC=Cc1ccc(O)c(OC)c1`: the result was inactive.

For `CCCCOC(=O)CCCCCCCCC(=O)OCCCC`, the result was inactive. With `CN[C@H]1CC[C@@H](c2ccc(Cl)c(Cl)c2)c2ccc(S(N)(=O)=O)cc21`, the compound was classed as inactive.

In the case of `CC(=O)C(C)=CC1C(C)=CCCC1(C)C` (stereo not given), the compound was classed as inactive. Same read-out and setting: as for `Cc1cc(=O)[nH]c(=S)[nH]1`, the entry is “inactive”; as for `C[Si]1(C)O[Si](C)(C)O[Si](C)(C)O[Si](C)(C)O1`, “inactive”; as for `C[C@]12C=CC(=O)C=C1CC[C@@H]1[C@@H]2C(=O)C[C@@]2(C)[C@H]1CC[C@]2(O)C(=O)CO`, “inactive”. On the same count and under the same terms, as for `CC(=O)Oc1ccccc1C(=O)O`, the entry is “inactive”; as for `Clc1cc(Cl)c(Cl)cc1Cl`, “inactive”; as for `CNC(=O)[C@H]1O[C@@H](n2cnc3c(NCc4cc(Cl)ccc4OCc4cc(C)no4)ncnc32)[C@H](O)[C@@H]1N`, “inactive”. The same measure, in the same setting: as for `COCCOCCOC`, the entry is “inactive”. Consider `CCOc1ccc2c(c1)C(C)=CC(C)(C)N2`, for which the AC50 is 9.92 µM (active). Take `O=[N+]([O-])C(CO)(CO)CO`: the compound was classed as inactive.

For the compound `CCCc1cc(=O)[nH]c(=S)[nH]1`, the outcome was inactive. Take `COc1ccc2c(c1)c(CC(=O)O)c(C)n2C(=O)c1ccc(Cl)cc1`: the result was inactive. On the same count and under the same terms, then `COc1cc(S(=O)(=O)O)c(C)cc1N=Nc1c(O)ccc2cc(S(=O)(=O)O)ccc12`, with “inactive”; and `C=CCc1ccc(O)c(OC)c1`, with “inactive”. `CC1(C)NC(=O)NC1=O`: the compound was called inactive. Same read-out and setting: as for `CCCCCC(=O)O`, the entry is “inactive”; as for `Cc1ccc(C)c(O)c1C`, “inactive”; as for `CN1CCCC1=O`, “inactive”. Take `CCOC(=O)C(C)(C)Oc1ccc(Cl)cc1`: the result was inactive.

Consider `Cc1ccc(N(C)C)cc1`, for which the outcome was inactive. Still for that read-out and setting: as for `CCCCCCCCCCCCCO`, the entry is “inactive”. For the compound `CCCCc1ccc2c(n1)[C@@H](c1ccc(OC)cc1C[C@H](C)C(=O)O)[C@H](C(=O)O)[C@H]2c1ccc2c(c1)OCO2`, the compound was called inactive. The same measure, in the same setting: as for `CC(C)(C)c1cc(O)c(C(C)(C)C)cc1O`, the entry is “inactive”.
